Data taken from PubChem BioAssay AID1851 (National Center for Advancing Translational Sciences (NCATS), 2009).
Where “and” joins values, the source holds several entries; their conditions need not be identical. Equal entries are not always repeated. About 5,100 (32%) of roughly 16,000 compounds were called active. Another 25% or so got no clear call; they are omitted. The call rests on the fitted dose curve; in most records, active means well fitted curve in the direction sought with a large enough effect; inconclusive means small, poorly fitted or top-dose-only effect, or effect the other way; inactive means no such curve, though single readings can be large or run the other way. Some of the results follow. Where a structure was tested more than once in an assay, its records may differ in their call.

Biological target: Cytochrome P450 3A4 (Homo sapiens) (UniProt P08684)
Test: Cytochrome panel assay with activity outcomes
Conditions: recombinant CYP, pro-luciferin dealkylation, luminescence, p450-cyp3a4; series mostly up to 57.1 µM; activity, negative = inhibition: at the top concentration
On the % scale 0 is the no-effect control and ±100 the full control effect.

Sequence of Cytochrome P450 3A4 (Homo sapiens) (P08684 whole entry, looked up): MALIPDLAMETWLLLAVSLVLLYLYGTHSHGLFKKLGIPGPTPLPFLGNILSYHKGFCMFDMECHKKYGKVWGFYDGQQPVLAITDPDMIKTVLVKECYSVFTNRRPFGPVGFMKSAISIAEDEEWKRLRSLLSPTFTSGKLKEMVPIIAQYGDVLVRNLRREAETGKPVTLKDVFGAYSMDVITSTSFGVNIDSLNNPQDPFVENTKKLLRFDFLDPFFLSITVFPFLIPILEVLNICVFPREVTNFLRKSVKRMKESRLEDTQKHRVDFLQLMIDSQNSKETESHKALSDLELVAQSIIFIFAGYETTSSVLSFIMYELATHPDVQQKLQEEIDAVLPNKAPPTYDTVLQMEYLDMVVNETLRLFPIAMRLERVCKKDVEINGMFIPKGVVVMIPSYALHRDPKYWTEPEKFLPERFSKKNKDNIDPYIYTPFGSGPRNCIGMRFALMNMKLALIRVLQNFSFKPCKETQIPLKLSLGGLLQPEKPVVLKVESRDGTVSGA

Compound | activity, negative = inhibition | AC50
O[C@@H](c1cc(-c2ccccc2)nc2c1ccc1ccccc12)[C@@H]1CCCCN1 | -0.102% [at 11.4 µM] (inactive) | –
O=C(O)C[C@H]1NCc2cc3ccccc3nc21 | -6.42% [at 11.4 µM] (inactive) | –
COc1cc2c(cc1OC)[C@@]13CCN4CC5=CCO[C@H](CC(=O)O)[C@@H]([C@H]1N2)[C@H]5C[C@H]43 | -10.2% [at 11.4 µM] (inactive) | –
CCC(COC(=O)NC)NC(=O)Oc1ccccc1 (configuration not stated) | 13.4% (inactive) | –
NC(=O)CN1C[C@@H](O)CC1=O | -2.79% (inactive) | –
c1ccc2c(N3CCNCC3)cccc2c1 | inactive | –
CC[C@@]1(O)C(=O)OCc2c1cc1n(c2=O)Cc2cc3c(NC(=O)CN)cccc3nc2-1 | 0.232% [at 11.4 µM] (inactive) | –
O=C(O)/C=C\c1ccc[c]([Sb](=[O])([OH])[OH])c1 | -2.48% [at 11.4 µM] (inactive) | –
C[C@H](CCC(=O)O)[C@H]1CC[C@]2(C)[C@@H]3C(=O)C[C@H]4C(C)(C)[C@@H](O)CC[C@]4(C)[C@H]3C(=O)C[C@@]12C | -2.04% [at 11.4 µM] (inactive) | –
c1ccc2c(c1)-c1ccccc1C2N1CC2CCC(CC2)C1 | -5.36% [at 11.4 µM] (inactive) | –
CC(C)(c1ccc(OC[C@@H]2CO2)cc1)c1ccc(OC[C@H]2CO2)cc1 | -15.7% (inactive) | –
CCC(CC)C(=O)NC1CCSC1=O (configuration not stated) | 10.8% (inactive) | –
CC(=NCc1ccco1)c1c(O)n(-c2ccccc2)c(=O)[nH]c1=O | 11.3% (inactive) | –
C[N+](C)(C)CCCCCCCCCC[N+](C)(C)C | -7.31% (inactive) | –
CC(=O)N1CCC2(CC1)CC(=O)c1cc(OCC(=O)N3CCN(C)CC3)ccc1O2 | 11.2% (inactive) | –
c1cc(CN2CC3(CCNCC3)C2)ccn1 | -30.5% (inactive) | –
C[N+](C)(C)CC(=O)O | -1.03% (inactive) | –
CN1CCc2nc3sc(C(=O)NC(C)(C)C)c(N)c3cc2C1 | -11.5% [at 2.29 µM] (inactive) | –
c1ccc(CN2CCC3(CCNCC3)CC2)cc1 | -7.57% (inactive) | –
CC1=NN(c2ccccc2)C(=O)[C@@H]1N=Nc1ccc([As](=O)(O)O)c(O)c1 | -5.79% [at 11.4 µM] (inactive) | –
Cn1c(O)c(C(=N)COc2ccccc2)c(=O)n(C)c1=O | -18.1% (inactive) | –
NC(N)=Nc1ccc2[nH]c3c(c2c1)C[C@]1(O)[C@@H]2Cc4ccc(O)c5c4[C@]1(CCN2CC1CC1)[C@@H]3O5 | 15.1% (inactive) | –

Compound | activity, negative = inhibition | AC50
C=C[C@@H]1CN2CC[C@H]1C[C@H]2[C@H](O)c1ccnc2ccccc12 | -1.79% [at 11.4 µM] (inactive) | –
COc1cc2c(cc1OC)[C@H](C)NCC2 | -4.58% [at 25.6 µM] (inactive) | –
CN(C)C(=O)Oc1cc(OC(=O)N(C)C)cc([C@@H](O)CNC(C)(C)C)c1 | inactive | –
Cc1nc(N)sc1CCN | inactive | –
S=C=Nc1cccc(C2(N3CCCCC3)CCCCC2)c1 | – | 15.8 µM (active)
C=CCN1C[C@H](C)N([C@H](c2ccc(C(=O)N(CC)CC)cc2)c2cccc(O)c2)C[C@H]1C | – | 12.6 µM (active)
COc1ccc(CCNc2cc(-c3ccccc3)nc3ncnn23)cc1 | – | 5.62 µM (active)
CC1(C)CCC2=C(O1)c1ccccc1C(=O)C2=O | – | 15.8 µM (active)
CN(C)CCN(C)CCc1ccc(Cl)c(Cl)c1 | -44.5% (inactive) | –
COC(=O)NC/C=C\c1nc(CC/C=C\C(=O)O[C@H]2C[C@H]3CC(=O)O[C@@H](/C=C\CC(C)C)C[C@@H]4CC[C@H](C)[C@H](C[C@@H](OC)C[C@H](C2)O3)O4)co1 | – | 5.01 µM (active)
CCOC(=O)[C@@H]1[C@@H]2c3ccccc3-c3ccccc3[C@H]2C[C@H]1O | -1.52% [at 11.4 µM] (inactive) | –
CNCCc1c[nH]c2ccc(O)cc12 | -6.65% (inactive) | –
CC(Oc1ccc(-c2ccccc2)cc1)C(=O)O (configuration not stated) | 4.5% [at 11.4 µM] (inactive) | –
C[C@@]12CC(=O)[C@H]3[C@@H](CCC4=CC(=O)CC[C@]43C)[C@H]1CCC2=O | -41.1% [at 25.6 µM] (inactive) | –
COC(=O)CN1CN(c2ccccc2)C2(CCN(Cc3ccc4ccccc4c3)CC2)C1=O | – | 15.8 µM (active)
CC(=O)c1c(O)c(C)c(O)c(Cc2c(O)c3c(c(C(=O)/C=C\c4ccccc4)c2O)OC(C)(C)C=C3)c1O | – | 12.6 µM (active)
CC(C)Oc1cc(-n2c(=S)[nH]c3ccccc3c2=O)c(Cl)cc1Cl | – | 3.16 µM (active)
O=C(O)CNC(=O)[C@@H](CS)Cc1ccccc1 | -3.06% [at 25.6 µM] (inactive) | –
COc1ccc(C(=O)c2c(C)n(CCN3CCOCC3)c3cc(I)ccc23)cc1 | – | 5.01 µM (active)
COc1ccc2[nH]c(C(=O)c3ccccc3)cc2c1 | – | 7.94 µM (active)
N[C@H](Cn1ccc(=O)[nH]c1=O)C(=O)O | -12.2% (inactive) | –
C[C@H](N)[C@@H](O)c1ccccc1 | inactive | –

Compound | activity, negative = inhibition | AC50
C[C@H]1[C@H](NC(=O)/C(=N/OC(C)(C)C(=O)O)c2csc(N)n2)C(=O)N1S(=O)(=O)O (stereo in doubt) | 1.53% [at 25.6 µM] (inactive) | –
C[As+](C)(c1ccc(Br)c([N+](=O)[O-])c1)c1ccc(Br)c([N+](=O)[O-])c1.O=[N+]([O-])O | -4.86% [at 11.4 µM] (inactive) | –
C=CCn1c(O)c(C(C)=NCCCN2CCOCC2)c(=O)[nH]c1=O | 23.7% (inactive) | –
Cc1cccc(N2C(=O)NC(=O)/C(=C\c3cnn(-c4ccccc4)c3)C2=O)c1 | 8.31% [at 2.29 µM] (inactive) | –
CC(C)(C)c1cc(C=C(C#N)C#N)cc(C(C)(C)C)c1O | – | 3.16 µM (active)
C[C@@H]1CC[C@@H]2N(C1)C[C@H]1[C@@](O)([C@H](O)C[C@]3(O)[C@H]4CC[C@H]5[C@]6(O)O[C@]4(C[C@]13O)[C@@]5(C)CC[C@@H]6O)[C@@]2(C)O | -1.62% [at 11.4 µM] (inactive) | –
O=C(Oc1ccccc1)N1CCC2(CCN(Cc3ccncc3)CC2)CC1 | – | 12.6 µM (active)
CCN1C[C@]2(C)CC[C@H](O)[C@@]34[C@@H]5CC6[C@@H](OC)C[C@@](O)([C@@H]5[C@@H]6O)[C@H](C[C@@H]23)[C@H]14 | -7.01% [at 25.6 µM] (inactive) | –
COCCNC(=S)NC1CC2CCCC(C1)N2Cc1cccs1 (configuration not stated) | -1.58% (inactive) | –
CN(C)CCCNc1c2c(nc3ccc(Cl)cc13)CCCC2 | 0.971% [at 11.4 µM] (inactive) | –
O=C(CN1CCCCC1)Nc1ccc(Br)cc1C(=O)c1ccccc1Cl | -0.765% [at 2.29 µM] (inactive) | –
CC(C)C[C@H](NP(=O)(O)O[C@@H]1O[C@@H](C)[C@@H](O)[C@@H](O)[C@H]1O)C(=O)N[C@@H](Cc1c[nH]c2ccccc12)C(=O)O | -8.92% (inactive) | –
CCC(=O)O[C@@](Cc1ccccc1)(c1ccccc1)[C@@H](C)CN(C)C | – | 5.01 µM (active)
CN1[C@@H]2CC[C@H]1CC(O)C2 (some centres not stated) | 0.0981% [at 25.6 µM] (inactive) | –
O=[N+]([O-])c1ccc(N2CCNCC2)cc1NC1CC1 | 1.13% [at 2.29 µM] (inactive) | –
CC1(C)[C@@H]2CC[C@]1(C)CN(CCC[N+](C)(C)C)C2 | 12.3% [at 11.4 µM] (inactive) | –
CC[C@H](C)C(=O)O[C@@H]1[C@H](O)[C@@H]2[C@H](CN3C[C@@H](C)CC[C@@H]3[C@@]2(C)O)[C@@H]2C[C@@]34O[C@@]5(O)[C@@H](OC(=O)[C@](C)(O)CC)CC[C@@]3(C)[C@H]5[C@H](OC(C)=O)[C@@H](OC(C)=O)[C@H]4[C@]12O | 2.61% [at 25.6 µM] (inactive) | –
CC(=O)NCCc1c[nH]c2ccccc12 | -21.8% (inactive) | –
CN(CCc1ccc(Cl)c(Cl)c1)[C@H]1CCCC[C@H]1N1CCCC1 | – | 12.6 µM (active)
FC(F)(F)c1nc2ccc(SSc3ccc4nc(C(F)(F)F)[nH]c4c3)cc2[nH]1 | 4.91% [at 11.4 µM] (inactive) | –
CN1CCc2nc3ccc(F)cc3c(C(N)=O)c2C1 | 3.25% (inactive) | –
COc1ccc(CNC(=O)/C=C\c2ccc3[nH]cc(CCN(C)C)c3c2)cc1 | – | 15.8 µM (active)

Compound | activity, negative = inhibition | AC50
COc1ccc(OC)c([C@H](O)[C@H](C)N)c1 | inactive | –
C[C@@H]1OC=C2[C@@H](O)[C@H]3O[C@H]3C(=O)[C@@]23[C@H]1[C@H]1C2=C([C@@H](O)[C@H]4O[C@@H]4C2=O)[C@@H]3O[C@@H]1C | -18.6% [at 11.4 µM] (inactive) | –
NC(N)=NN=Cc1c(Cl)cccc1Cl | -25.5% (inactive) | –
CN(C(=O)Cc1ccc(Cl)c(Cl)c1)[C@@H](CN1CCCC1)c1cccc(OCC(=O)O)c1 | -9.59% (inactive) | –
CC(=O)Nc1ccccc1C(=O)OCC(=O)c1ccc2ccccc2c1 | 7.07% (inactive) | –
C[C@@H](Cc1ccccc1)NCCC(c1ccccc1)c1ccccc1 | -15.2% [at 25.6 µM] (inactive) | –
Cc1nccc2c1[nH]c1ccccc12 | – | inactive and 3.98 µM (active)
N=C(N)SCc1ccc(Cl)c2ccccc12 (tested in a mixture with another compound) | -2.18% [at 11.4 µM] (inactive) and 15.2% [at 11.4 µM] (inactive) | –
O=C(Nc1ccc(Cl)cc1)Nc1nccs1 | -2.97% [at 2.29 µM] (inactive) | –
CS(=O)(=O)N1CCCC(C(=O)N2CCC3(CC2)OCCO3)C1 (configuration not stated) | 1.72% [at 2.29 µM] (inactive) | –
COCCCNC(=S)NC1CC2CCCC(C1)N2Cc1cccs1 (configuration not stated) | 2.48% (inactive) | –
N/C(=N\N=C/c1ccc(-c2ccc(O)c(C(=O)O)c2)o1)N[N+](=O)[O-] | -39.2% (inactive) | –
Cc1ccc(N=Nc2c(O)[nH]c(=O)[nH]c2=O)c([N+](=O)[O-])c1 | 14.9% (inactive) | –
CNC(=O)OCC[N+](C)(C)C | inactive | –
CNC[C@H](O)c1ccc(O)cc1 | -13% [at 25.6 µM] (inactive) | –
O=C1c2cc([N+](=O)[O-])ccc2-c2ccc3c4ccc5c6c(ccc(c7ccc1c2c73)c64)C(=O)c1cc([N+](=O)[O-])ccc1-5 | -21% [at 11.4 µM] (inactive) | –
CCc1ccccc1NC(=O)NC1CC2CCC(C1)N2Cc1cccs1 (configuration not stated) | -21.2% (inactive) | –
CC(C)c1nccn1Cc1ccc(Cl)cc1Cl | -9.57% [at 11.4 µM] (inactive) | –
N[C@@H](CCCCP(=O)(O)O)C(=O)O | -5.86% (inactive) | –
CCN(CC)CCn1ncc2c(N)ncnc21 | -6.29% [at 11.4 µM] (inactive) | –
COc1ccc2cc1Oc1ccc(cc1)C[C@H]1c3cc(c(OC)cc3CCN1C)Oc1c(OC)c(OC)cc3c1[C@@H](C2)N(C)CC3 | -2.4% [at 11.4 µM] (inactive) | –
